Counter-ions that a name gives are not always drawn.

This experiment has as its system Danio rerio larvae (5 dpf). Description: difference in combined optomotor response to red, green and blue moving lines vs DMSO (percentage points); higher = stronger optomotor response than DMSO. As to conditions: 10 µM; exposure time 6 h. The procedure, abridged:
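Wild-type 5 dpf zebrafish larvae in 96-well plates were given 100 µL egg water containing library compound at 10 µM final for 6 h. After 3 h of exposure, plates at 28.5 ℃ were photographed every 6 s during a 3-h programme of moving lines and 100 ms, 400Hz tones. Z-LaP Tracker (a DeepLabCut model) quantified each behaviour, averaged over 48 larvae per compound. Values are the compound mean minus the DMSO-vehicle control, in percentage points.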
Consider `Nc1nc2c(ncn2COC(CO)CO)c(=O)[nH]1` [Ganciclovir], for which the difference worked out at 4.57. The result for `NS(=O)(=O)c1cc2c(cc1Cl)NCNS2(=O)=O` [Hydrochlorothiazide] reads 2; that for `CC(C)CN(C[C@@H](O)[C@H](Cc1ccccc1)NC(=O)O[C@H]1CCOC1)S(=O)(=O)c1ccc(N)cc1` [Amprenavir], 7.88. The result for `Cc1ccc([C@@H]2O[C@H](CO)[C@@H](O)[C@H](O)[C@H]2O)cc1Cc1ccc(-c2ccc(F)cc2)s1` [Canagliflozin] reads 5.53.

As for `CC(C)(C)NC(=O)[C@H]1CC[C@H]2[C@@H]3CC[C@H]4NC(=O)C=C[C@]4(C)[C@H]3CC[C@]12C` [Finasteride], the difference was 9. The result for `CCCc1nc2c(C)cc(-c3nc4ccccc4n3C)cc2n1Cc1ccc(-c2ccccc2C(=O)O)cc1` [Telmisartan] reads -8.32; that for `CC(C)(C)NC[C@H](O)COc1nsnc1N1CCOCC1` [Timolol (maleate)], 6.47. `O=c1[nH]cc(F)c(=O)[nH]1` [5-Fluorouracil]: the difference was determined as 0.269. `CC1=NN(c2ccccc2)C(=O)C1`: the difference stood at 4.56. Under `N#C[C@@H]1C[C@@H]2C[C@@H]2N1C(=O)[C@@H](N)C12CC3CC(CC(O)(C3)C1)C2` [Saxagliptin (hydrochloride)] stands 2.16.
